Tests used:
Test in all cases: protein-binding microarray (PBM); PBM: ~300 nM protein, 6 mM HEPES pH 7.8, 80 mM KCl, 0.5 mM EDTA, 0.5 mM EGTA, 6% glycerol, 35 ng/ul poly-dIdC, 1% milk, 1 h, room temperature; Ap Aiptasia and Nv Nematostella (sea anemones) / Co Capsaspora / Aq Amphimedon (sponge) / Dm Drosophila / Hu human; RHD is the Rel homology domain; high values mean tight binding
Conditions in all cases: dsDNA, one strand shown
[1] = target: T1, GST-Ap-NF-kB RHD (Exaiptasia pallida (Aiptasia), UniProt A0A913YAJ5 2-422)
T1 sequence: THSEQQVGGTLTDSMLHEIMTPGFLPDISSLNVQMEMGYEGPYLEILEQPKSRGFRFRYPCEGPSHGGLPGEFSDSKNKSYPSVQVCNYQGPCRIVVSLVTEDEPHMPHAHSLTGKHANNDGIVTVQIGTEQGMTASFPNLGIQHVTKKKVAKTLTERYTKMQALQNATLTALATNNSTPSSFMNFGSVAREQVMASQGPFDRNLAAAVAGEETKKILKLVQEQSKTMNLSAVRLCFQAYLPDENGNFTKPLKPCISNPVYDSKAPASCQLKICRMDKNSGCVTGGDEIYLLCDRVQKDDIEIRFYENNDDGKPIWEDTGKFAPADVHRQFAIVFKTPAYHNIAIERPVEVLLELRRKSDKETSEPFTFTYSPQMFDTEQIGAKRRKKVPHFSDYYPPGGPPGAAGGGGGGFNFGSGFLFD

[2] = target: T2, GST-Nv-NF-kB (Cys allele) (Nematostella vectensis, UniProt E5G601 2-411)
T2 sequence: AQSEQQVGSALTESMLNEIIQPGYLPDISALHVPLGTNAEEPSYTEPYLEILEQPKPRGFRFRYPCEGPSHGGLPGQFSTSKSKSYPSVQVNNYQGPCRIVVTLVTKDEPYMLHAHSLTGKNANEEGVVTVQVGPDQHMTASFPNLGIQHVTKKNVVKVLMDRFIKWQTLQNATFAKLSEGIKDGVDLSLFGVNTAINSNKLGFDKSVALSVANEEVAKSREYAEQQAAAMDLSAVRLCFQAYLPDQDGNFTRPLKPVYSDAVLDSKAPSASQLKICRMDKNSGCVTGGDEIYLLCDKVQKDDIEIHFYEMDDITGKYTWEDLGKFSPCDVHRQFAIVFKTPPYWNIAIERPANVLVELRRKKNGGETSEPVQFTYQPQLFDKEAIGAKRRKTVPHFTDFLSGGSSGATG

[3] = target: T3, GST-Co-NF-kB (Capsaspora owczarzaki, UniProt F1ARL5 200-546)
T3 sequence: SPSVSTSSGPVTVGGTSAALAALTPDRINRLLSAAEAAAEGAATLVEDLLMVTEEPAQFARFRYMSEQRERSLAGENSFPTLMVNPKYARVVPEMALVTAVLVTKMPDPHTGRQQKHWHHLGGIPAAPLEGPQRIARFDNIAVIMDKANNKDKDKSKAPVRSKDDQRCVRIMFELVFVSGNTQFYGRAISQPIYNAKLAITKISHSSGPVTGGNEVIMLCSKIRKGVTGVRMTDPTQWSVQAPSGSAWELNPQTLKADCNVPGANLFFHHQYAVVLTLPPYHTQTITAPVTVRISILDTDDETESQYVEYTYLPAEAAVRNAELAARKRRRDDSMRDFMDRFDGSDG

[4] = target: T4, GST-Dm-Relish (Drosophila melanogaster, UniProt Q94527 99-473)
T4 sequence: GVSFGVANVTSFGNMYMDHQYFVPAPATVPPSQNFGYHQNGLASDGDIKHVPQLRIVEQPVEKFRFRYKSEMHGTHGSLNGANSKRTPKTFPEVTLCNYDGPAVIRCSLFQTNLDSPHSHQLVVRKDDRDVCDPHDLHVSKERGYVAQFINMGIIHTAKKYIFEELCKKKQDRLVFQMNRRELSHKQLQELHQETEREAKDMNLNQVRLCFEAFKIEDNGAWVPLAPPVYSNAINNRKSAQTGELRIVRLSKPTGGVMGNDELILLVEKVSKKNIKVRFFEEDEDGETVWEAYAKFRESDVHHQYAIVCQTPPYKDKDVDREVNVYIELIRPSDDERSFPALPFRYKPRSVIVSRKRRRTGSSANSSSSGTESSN

[5] = target: T5, GST-Aq-NF-kB (Amphimedon queenslandica, UniProt A9Y5G7 2-389)
T5 sequence: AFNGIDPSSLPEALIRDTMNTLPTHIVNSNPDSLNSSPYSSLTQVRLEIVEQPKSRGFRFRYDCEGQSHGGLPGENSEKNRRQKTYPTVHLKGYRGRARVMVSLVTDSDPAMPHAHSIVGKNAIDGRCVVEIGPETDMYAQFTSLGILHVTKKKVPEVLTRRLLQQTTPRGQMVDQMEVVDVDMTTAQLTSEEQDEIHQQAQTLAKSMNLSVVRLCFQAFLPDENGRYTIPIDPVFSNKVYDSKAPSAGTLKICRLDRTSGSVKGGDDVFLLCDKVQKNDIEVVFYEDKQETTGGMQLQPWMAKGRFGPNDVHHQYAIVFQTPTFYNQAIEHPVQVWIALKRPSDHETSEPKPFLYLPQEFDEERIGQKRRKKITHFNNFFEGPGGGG

Sequence: CCGATTAACATCATAAGCGGGGATGATGTTAATCGGGTCTTGATTCGCTTGACGCTGCTG
- binding signal [1]: 3.32 z-score
- binding signal [2]: 3.81 z-score
- binding signal [3]: 4.81 z-score
- binding signal [4]: 2.26 z-score
- binding signal [5]: 3.7 z-score

Sequence: CCGATTAACATCAAACCCCCCCGTGATGTTAATCGGGTCTTGATTCGCTTGACGCTGCTG
- binding signal [1]: 6.76 z-score
- binding signal [2]: 3.82 z-score
- binding signal [3]: 5.57 z-score
- binding signal [4]: 7 z-score
- binding signal [5]: 4.9 z-score

Sequence: CCGATTAACATCAGGGCCCCCCCTGATGTTAATCGGGTCTTGATTCGCTTGACGCTGCTG
- binding signal [1]: 6.57 z-score
- binding signal [2]: 4.21 z-score
- binding signal [3]: 2.89 z-score
- binding signal [4]: 6.49 z-score
- binding signal [5]: 7.6 z-score

Sequence: CCGATTAACATCAAAAGAATCCCTGATGTTAATCGGGTCTTGATTCGCTTGACGCTGCTG
- binding signal [1]: 3.44 z-score
- binding signal [2]: 3.59 z-score
- binding signal [3]: 1.15 z-score
- binding signal [4]: 5.35 z-score
- binding signal [5]: 4.69 z-score

Sequence: CCGATTAACATCACGGAGTCCCCTGATGTTAATCGGGTCTTGATTCGCTTGACGCTGCTG
- binding signal [1]: 6.33 z-score
- binding signal [2]: 4.74 z-score
- binding signal [3]: 2.46 z-score
- binding signal [4]: 7.32 z-score
- binding signal [5]: 4.65 z-score

Sequence: CCGATTAACATCAAGCGTTCCCCTGATGTTAATCGGGTCTTGATTCGCTTGACGCTGCTG
- binding signal [1]: 5.35 z-score
- binding signal [2]: 5.36 z-score
- binding signal [3]: 4.53 z-score
- binding signal [4]: 3.82 z-score
- binding signal [5]: 4.01 z-score

Sequence: CCGATTAACATCAAAAATCCCGATGATGTTAATCGGGTCTTGATTCGCTTGACGCTGCTG
- binding signal [1]: 3.79 z-score
- binding signal [2]: 3.94 z-score
- binding signal [3]: 1.91 z-score
- binding signal [4]: 6.2 z-score
- binding signal [5]: 4.05 z-score

Sequence: CCGATTAACATCACTTTACCCCCTGATGTTAATCGGGTCTTGATTCGCTTGACGCTGCTG
- binding signal [1]: 4.02 z-score
- binding signal [2]: 2.61 z-score
- binding signal [3]: 6.83 z-score
- binding signal [4]: 2.27 z-score
- binding signal [5]: 3.05 z-score

Sequence: CCGATTAACATCAGATATTTCCCTGATGTTAATCGGGTCTTGATTCGCTTGACGCTGCTG
- binding signal [1]: 3.25 z-score
- binding signal [2]: 5.95 z-score
- binding signal [3]: 5.03 z-score
- binding signal [4]: 2.31 z-score
- binding signal [5]: 6.38 z-score

Sequence: CCGATTAACATCAGGGAATTAAATGATGTTAATCGGGTCTTGATTCGCTTGACGCTGCTG
- binding signal [1]: 2.06 z-score
- binding signal [2]: 4.46 z-score
- binding signal [3]: 3.84 z-score
- binding signal [4]: 2.47 z-score
- binding signal [5]: 4.32 z-score

Sequence: CCGATTAACATCAGGGAAACTCATGATGTTAATCGGGTCTTGATTCGCTTGACGCTGCTG
- binding signal [1]: 3.29 z-score
- binding signal [2]: 4.53 z-score
- binding signal [3]: 3.68 z-score
- binding signal [4]: 1.31 z-score
- binding signal [5]: 4.27 z-score

Sequence: CCGATTAACATCAGGGGATCCACTGATGTTAATCGGGTCTTGATTCGCTTGACGCTGCTG
- binding signal [1]: 7.41 z-score
- binding signal [2]: 5.27 z-score
- binding signal [3]: 2.76 z-score
- binding signal [4]: 9.75 z-score
- binding signal [5]: 6.81 z-score

Sequence: CCGATTAACATCAGGGGCTACCCTGATGTTAATCGGGTCTTGATTCGCTTGACGCTGCTG
- binding signal [1]: 4.03 z-score
- binding signal [2]: 3.47 z-score
- binding signal [3]: 1.76 z-score
- binding signal [4]: 3.48 z-score
- binding signal [5]: 6.2 z-score

Sequence: CCGATTAACATCAGGCGTCCCCCTGATGTTAATCGGGTCTTGATTCGCTTGACGCTGCTG
- binding signal [1]: 5.61 z-score
- binding signal [2]: 5.07 z-score
- binding signal [3]: 4.12 z-score
- binding signal [4]: 3.92 z-score
- binding signal [5]: 4.77 z-score

Sequence: CCGATTAACATCAGGGGATCTACTGATGTTAATCGGGTCTTGATTCGCTTGACGCTGCTG
- binding signal [1]: 5.31 z-score
- binding signal [2]: 4.68 z-score
- binding signal [3]: 1.96 z-score
- binding signal [4]: 9.02 z-score
- binding signal [5]: 5.74 z-score

Sequence: CCGATTAACATCAGAATGCCCCCTGATGTTAATCGGGTCTTGATTCGCTTGACGCTGCTG
- binding signal [1]: 4.74 z-score
- binding signal [2]: 5.02 z-score
- binding signal [3]: 2.56 z-score
- binding signal [4]: 3.56 z-score
- binding signal [5]: 5.26 z-score

Sequence: CCGATTAACATCACCAAATTCCCTGATGTTAATCGGGTCTTGATTCGCTTGACGCTGCTG
- binding signal [1]: 4.1 z-score
- binding signal [2]: 4.67 z-score
- binding signal [3]: 3.82 z-score
- binding signal [4]: 4.02 z-score
- binding signal [5]: 4.03 z-score

Sequence: CCGATTAACATCAGGGAATTCGATGATGTTAATCGGGTCTTGATTCGCTTGACGCTGCTG
- binding signal [1]: 3.01 z-score
- binding signal [2]: 3.99 z-score
- binding signal [3]: 2.25 z-score
- binding signal [4]: 1.66 z-score
- binding signal [5]: 3.01 z-score

Sequence: CCGATTAACATCAGAATTCCCACTGATGTTAATCGGGTCTTGATTCGCTTGACGCTGCTG
- binding signal [1]: 2.58 z-score
- binding signal [2]: 4.12 z-score
- binding signal [3]: 2.92 z-score
- binding signal [4]: 4.09 z-score
- binding signal [5]: 3.19 z-score

Sequence: CCGATTAACATCAGAATATTCCCTGATGTTAATCGGGTCTTGATTCGCTTGACGCTGCTG
- binding signal [1]: 5.6 z-score
- binding signal [2]: 6.1 z-score
- binding signal [3]: 3.41 z-score
- binding signal [4]: 3.01 z-score
- binding signal [5]: 5.6 z-score

Sequence: CCGATTAACATCACACACCCCCCTGATGTTAATCGGGTCTTGATTCGCTTGACGCTGCTG
- binding signal [1]: 4.13 z-score
- binding signal [2]: 3.15 z-score
- binding signal [3]: 3.85 z-score
- binding signal [4]: 3.82 z-score
- binding signal [5]: 3.48 z-score

Sequence: CCGATTAACATCAAACCCCCCCATGATGTTAATCGGGTCTTGATTCGCTTGACGCTGCTG
- binding signal [1]: 6.35 z-score
- binding signal [2]: 4.78 z-score
- binding signal [3]: 5.7 z-score
- binding signal [4]: 6.81 z-score
- binding signal [5]: 5.02 z-score

Sequence: CCGATTAACATCAGGGAGTCCCATGATGTTAATCGGGTCTTGATTCGCTTGACGCTGCTG
- binding signal [1]: 4.64 z-score
- binding signal [2]: 3.33 z-score
- binding signal [3]: 1.13 z-score
- binding signal [4]: 9.06 z-score
- binding signal [5]: 4.21 z-score

Sequence: CCGATTAACATCACCGCCCCCCCTGATGTTAATCGGGTCTTGATTCGCTTGACGCTGCTG
- binding signal [1]: 3.91 z-score
- binding signal [2]: 4.65 z-score
- binding signal [3]: 3.8 z-score
- binding signal [4]: 4.88 z-score
- binding signal [5]: 4.3 z-score

Sequence: CCGATTAACATCAGGGGTTCACCTGATGTTAATCGGGTCTTGATTCGCTTGACGCTGCTG
- binding signal [1]: 3.84 z-score
- binding signal [2]: 2.71 z-score
- binding signal [3]: 1.45 z-score
- binding signal [4]: 8.89 z-score
- binding signal [5]: 4.82 z-score

Sequence: CCGATTAACATCAGGGGGACAAATGATGTTAATCGGGTCTTGATTCGCTTGACGCTGCTG
- binding signal [1]: 4.37 z-score
- binding signal [2]: 4.84 z-score
- binding signal [3]: 7.51 z-score
- binding signal [4]: 2.64 z-score
- binding signal [5]: 4.19 z-score

Sequence: CCGATTAACATCACTAAAATCCCTGATGTTAATCGGGTCTTGATTCGCTTGACGCTGCTG
- binding signal [1]: 3.37 z-score
- binding signal [2]: 3.38 z-score
- binding signal [3]: 1.18 z-score
- binding signal [4]: 5.48 z-score
- binding signal [5]: 3.65 z-score
